ATXN2 expr inh – reduces ATXN2 reporter expression in HEK-293 cells; Potency, µM (top dose mostly 57 µM), for the others: top-dose activity change, negative = inhibition, usual class: inhibitors; HEK-293 ATXN2-luciferase reporter, luminescence, 24 h; 360,000 compounds, 0.72% hits; note: % is set by controls: 0 for no effect and ±100 for the full control effect; nearly all actives have a fitted effect of over 55% in size
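ATXN2-luciferase reporter cells (luciferase flanked by upstream and downstream ATXN2 gene portions) were treated 24 h at 37 °C with compounds at up to 57 uM. SteadyGlo luminescence gave expression; GF-AFC fluorescence gave viability.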
S2 tox – cell viability loss in ATXN counter-screen; S2 cells (HEK-293 line with an ATXN2-luciferase reporter) viability, CellTiter-Fluor protease fluorescence, 24 h; 400,000 compounds, 0.49% hits; AID 651635; Potency, µM (series often up to 56.7 µM), usual class: cytotoxic; note: nearly all actives have a fitted effect of over 40% in size
RORgamma inh – blocks mouse ROR gamma transcriptional activity | P51450 | Drosophila S2 Gal4-RORgamma UAS-luciferase reporter, 20 h | Potency, µM (titrated, usually from 53.6 µM), for the others: top-dose activity change, negative = inhibition, most hits filed as inhibitors | 310,000 compounds, 5.4% hits | AID 2551; note: % is set by controls: 0 for no effect and ±100 for the full control effect; nearly all actives have a fitted effect of over 60% in size
Target sequence (P51450 whole entry, looked up, the tested form may be a part): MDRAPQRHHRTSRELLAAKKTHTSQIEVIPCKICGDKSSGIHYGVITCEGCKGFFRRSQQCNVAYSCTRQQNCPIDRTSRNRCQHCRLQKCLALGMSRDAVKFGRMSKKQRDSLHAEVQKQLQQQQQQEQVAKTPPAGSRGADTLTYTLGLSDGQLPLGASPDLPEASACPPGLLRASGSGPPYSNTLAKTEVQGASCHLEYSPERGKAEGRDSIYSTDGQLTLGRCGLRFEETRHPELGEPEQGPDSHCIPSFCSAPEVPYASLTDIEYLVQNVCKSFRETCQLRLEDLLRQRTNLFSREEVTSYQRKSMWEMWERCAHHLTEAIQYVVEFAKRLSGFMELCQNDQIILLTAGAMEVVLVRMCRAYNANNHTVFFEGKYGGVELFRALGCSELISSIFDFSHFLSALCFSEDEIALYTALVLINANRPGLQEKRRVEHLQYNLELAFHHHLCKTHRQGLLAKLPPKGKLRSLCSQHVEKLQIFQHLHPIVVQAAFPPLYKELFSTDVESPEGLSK
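Stable Schneider cell line, Gal4 DNA-binding domain fused to ROR gamma, UAS-luciferase. Cmpd 1 hr RT → CuSO4 700 uM final → 20 hr RT → luciferase reagent 10 min → luminescence.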
HepG2 tox – kills HepG2 cells in TGF-b inhibitor counter-screen. HepG2 CAGA-GFP viability, ATP luminescence, 18 h. Potency, µM (top dose mostly 46.1 µM), inactives show at the top dose activity change, negative = cytotoxicity, most hits filed as cytotoxic. 410,000 compounds, 0.76% hits
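CellTiter-Glo luminescence gave cytotoxicity after 18 hours at 37 degrees C. The cells were HepG2 CAGA-GFP in 1% FBS DMEM, stimulated with 500 pg/mL TGF-beta after compound addition. %Activity was normalised to no-cell wells (complete cell-killing) and DMSO (no toxicity), and curves were fitted and classified.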
Gal4-VP16 FLuc – inhibits Gal4-VP16 luciferase reporter, ROR gamma counter-screen; Potency, µM (doses to about 53.6 µM), without a hit: top-dose activity, negative = inhibition, usual class: inhibitors; AID 2546; Drosophila S2 Gal4-VP16 UAS-luciferase, luminescence, 20 h; 310,000 compounds, 3.5% hits;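 note: Gal4-VP16 expression switched on by copper sulfate through the metallothionein promoter; % is set by controls: 0 for no effect and ±100 for the full control effect; nearly all actives have a fitted effect of over 50% in size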
TGFb inhibitor – TGF-b pathway inhibition | HepG2 CAGA-GFP TGF-b/SMAD3 reporter, GFP fluorescence, 18 h; TGF-beta stimulated, 500 pg/mL final | Potency, µM (series often up to 46.1 µM), inactives show top-dose activity, negative = inhibition, hits mostly inhibitors | 410,000 compounds, 1.2% hits | AID 588855; note: % is set by controls: 0 for no effect and ±100 for the full control effect; nearly all actives have a fitted effect of over 65% in size
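Smad-responsive CAGA-GFP expression was quantified in HEPG2 cells exposed to compounds and 500 pg/mL final TGF-beta for 18 h at 37 degrees C; unstimulated wells defined full inhibition.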
* hit, by the source's call; i = inactive; ? = inconclusive; nt = no result shown; [ ] = remark or other dose. The list is not random: actives were taken first. Their share in the collection is about 6.1%. Calls come from the whole dose curve; as a rule, active = well fitted curve in the direction sought with a large enough effect; inconclusive = small, poorly fitted or top-dose-only effect, or another doubt; inactive = no such curve, though single readings can be large; an effect the other way counts as inactive or inconclusive. Potency is the fitted concentration of half-maximal effect.

SMILES	ATXN2 expr inh	S2 tox	RORgamma inh	HepG2 tox	Gal4-VP16 FLuc	TGFb inhibitor
Cc1ccc(/C=C/C(=O)Nc2nc3ccccc3[nH]2)cc1	-26.9%	?	5.62µM*	-35.1%	?	-9.3%
Cc1ccc(CNC(=O)C2CCN(C(=O)c3ccc(-n4ccc5ccccc54)s3)CC2)cc1	nt	nt	nt	-22.4%	nt	?
CCOc1ccc(-c2nonc2NC(=O)c2oc3ccc(Br)cc3c2C)cc1	nt	nt	nt	-23.9%	nt	-19.2%
C[C@@H]1CN(Cc2ccc3c(c2)CN(Cc2cccn2-c2cccnc2)CCO3)C[C@H](C)O1	nt	i	nt	nt	nt	nt
O=C(NC(c1ccccc1)c1cnccn1)C1CCN(CCOc2ccc(Cl)cc2Cl)CC1 (centres undefined)	?	12.6µM*	nt	-95.8%	nt	?
CCNc1nc(Cl)nc(N(NC(C)=O)C(C)CC)n1 (centres undefined)	9.3%	i	-7.0%	-23.1%	-0.9%	11.9%
OC[C@]1(O)OC[C@@H](O)[C@H](O)[C@@H]1O	1.1%	i	nt	nt	nt	nt
COc1ccc(-c2cc(C(=O)NCCc3ccc(OC)c(OC)c3)c3c(-c4ccc(F)cc4)[nH]nc3n2)cc1	2.1%	i	nt	0.7%	nt	20.4%
Cc1cccc2cc3c(nc12)SC(=NCC1CCCO1)N(Cc1ccco1)C3 (centres undefined)	-19.0%	i	2.82µM*	-82.6%	3.16µM*	?
COC(=O)c1ccccc1C(=O)N1CCOc2ccc(CN3CCN(c4ccccn4)CC3)cc2C1	nt	i	nt	nt	nt	nt
COc1ccc(OC)c(/C=C/c2ccc3ccccc3n2)c1	nt	nt	nt	-18.0%	nt	-11.5%
COc1ccc(-c2noc(CC(=O)Nc3ccc(Br)cc3C)n2)cc1	nt	nt	nt	-4.8%	nt	?
CCOC(=O)c1c(C)oc2nc(C)nc(NCC3CCN(Cc4ccc(Cl)cc4)CC3)c12	7.7%	i	nt	-21.5%	nt	-23.0%
c1ccc(-c2nc(SCC3CCCCO3)n[nH]2)cc1 (centres undefined)	nt	nt	nt	-4.6%	nt	-7.7%
Cc1cc(C)nc(-n2nc(C)cc2NC(=O)CN2CCCC2)n1	nt	i	11.2µM*	-1.7%	-13.3%	-12.8%
CCCCNC(=S)Nc1ccc([N+](=O)[O-])cc1	-19.9%	i	-13.9%	-47.8%	2.2%	11.2µM*
N#CC1=C(N)SC(N)=C(C#N)C1C1C=CCCC1 (centres undefined)	1.3%	i	?	-4.7%	?	23.9%
COc1ccc(-c2nsc3c(N4CCCCC4C)ncnc23)cc1 (centres undefined)	nt	i	0.282µM*	2.5%	?	-9.4%
CCCNCC(O)Cn1c2ccccc2n2c(=O)cc(C)c(C#N)c12 (centres undefined)	-12.7%	?	0.708µM*	6.5%	-79.0%	-3.4%
Cc1cc(Cl)ccc1NC(=O)CCn1nc(C)c2c(C)n(-c3ccccc3)nc2c1=O	-9.9%	i	nt	-0.5%	nt	5.3%
CN(C)CCCN(C(=O)CCc1ccccc1)c1nc2ccc(Br)cc2s1	25.1µM*	?	?	-101.9%	?	15.8µM*
COc1ccc(C(C)NCCC(c2ccc(OC(C)C)cc2)c2ccccc2OC)cc1 (centres undefined)	?	nt	?	12.6µM*	?	11.2µM*
COc1ccc(C(=O)C2CCCN(Cc3c(O)cccc3OC)C2)cc1OC (centres undefined)	-20.1%	i	7.0%	-26.6%	6.2%	1.0%
S=C(NCc1ccccc1)Nc1cccc(Cl)c1	8.5%	i	5.62µM*	-33.9%	12.6µM*	?
CC1CC(C)CN(c2ccc([N+](=O)[O-])nc2)C1 (centres undefined)	-3.5%	11.9µM*	?	-24.1%	11.6%	-7.3%
SMILES	ATXN2 expr inh	S2 tox	RORgamma inh	HepG2 tox	Gal4-VP16 FLuc	TGFb inhibitor
CCCCNC(=S)NNc1c(Cl)cc(Cl)cc1Cl	-4.9%	nt	2.51µM*	1.6%	5.01µM*	2.6%
CC1=CC(C)(C)Nc2ccc(OC(=O)CN3C(=O)c4ccccc4C3=O)cc21	28.2µM*	nt	4.47µM*	17.8µM*	7.08µM*	-14.1%
COC(=O)[C@@]1(Cc2ccccc2)[C@@H]2C(=CC(=O)[C@H]2CC(=O)C(=O)N(C)C)CN1C(=O)c1ccccc1	28.2µM*	20µM*	?	-51.3%	?	?
CC1=C(C(=O)OCC2CCCCC2)C(c2ccc(Cl)cc2)CC(=O)N1 (centres undefined)	-29.7%	i	nt	12.6µM*	nt	?
C#CCSc1cc(C(F)(F)F)nc(-c2ccccn2)n1	-4.9%	i	10µM*	-45.0%	-6.3%	-5.0%
C=COCCNC(=S)Nc1cccc(Cl)c1	-19.6%	i	6.31µM*	-13.1%	?	-25.3%
CCn1c(=O)c(C(=O)CN2c3ccccc3CC2C)c(N)n(Cc2ccccc2)c1=O (centres undefined)	-3.8%	i	1.7%	-21.1%	6.7%	-24.4%
CCSc1nnc(NC(=O)c2ccc3c(c2)OCO3)s1	-20.2%	i	-22.6%	-22.3%	?	-0.3%
Cc1nc(-c2ccc(Cl)cc2)sc1CCNC(=O)c1ccc(C(F)(F)F)cc1	-4.3%	i	nt	2.6%	nt	-1.7%
Cc1ccc(-c2oc3ccccc3c(=O)c2O)cc1	?	?	3.98µM*	-22.1%	12.6µM*	-16.5%
O=[N+]([O-])c1ccc(O)c(N=Cc2sc3ccccc3c2O)c1	?	28.2µM*	?	-3.9%	?	-17.6%
COc1ccc(NC(=O)c2nc[nH]c2C(=O)N2CCC(C)CC2)cc1	1.0%	i	12.6µM*	4.4%	?	?
CC1CCN(c2cc(N3CCOCC3)c([N+](=O)[O-])cc2F)CC1	-13.2%	?	-33.5%	-20.3%	-6.8%	1.3%
COCCN(C)C(=O)c1cnn(-c2ncc3c(n2)-c2ccccc2CC3)c1C	nt	i	nt	nt	nt	nt
CCCCCCOC(=O)NC(=N)c1ccc(NCc2nc3cc(C(=O)N(CCC(=O)OCC)c4ccccn4)ccc3n2C)cc1	31.6µM*	31.6µM*	nt	nt	nt	nt
S=C(NCc1ccco1)Nc1cccc(Cl)c1Cl	-10.1%	i	-103.5%	-57.8%	-17.8%	-24.5%
COc1ccc(NC(=O)CN2C(=O)CCn3nc(-c4cccn4C)cc32)cc1	2.7%	i	nt	2.6%	nt	14.8%
O=C(O)C1=CC(O)C(O)[C@H](O)C1 (some centres undefined)	1.3%	nt	nt	nt	nt	nt
C[C@@H]1[C@H](c2ccccc2)OCCS(=O)(=O)N1Cc1ccccc1Br	nt	nt	nt	6.8%	nt	?
COC(=O)c1cc(OC)c(OC)cc1N1C(=O)CCCC1=O	nt	?	14.9%	-3.6%	3.2%	3.3%
